Key:
Type in all cases: functional
[1] = molecular target: Solute carrier family 2, facilitated glucose transporter member 1 (Homo sapiens) (UniProt P11166); assay: ST_JUDE_LEISH: Cytotoxicity at 2uM final concentration against transgenic Leishmania Mexicana promastigotes LmGLUT1 that are glucose transport deficient and complemented with the human glucose transporter GLUT1. Activity is measured by DNA content using SYBR green in vitro
[2] = molecular target: Hexose transporter 1 (Plasmodium falciparum) (UniProt O97467); assay: ST_JUDE_LEISH: Cytotoxicity at 2uM final concentration against transgenic Leishmania Mexicana promastigotes LmPfHT that are glucose transport deficient and complemented with the Plasmodium falciparum hexose transporter. Activity is measured by DNA content using SYBR green in vitro
[3] = molecular target: Glucose transporter (Leishmania mexicana) (UniProt O61059); assay: ST_JUDE_LEISH: Cytotoxicity at 2uM final concentration against transgenic Leishmania Mexicana promastigotes LmGT2 that are glucose transport deficient and complemented with the L. Mexicana glucose transporter 2. Activity is measured by DNA content using SYBR green in vitro

Sequence of Solute carrier family 2, facilitated glucose transporter member 1 (Homo sapiens) (P11166 whole entry): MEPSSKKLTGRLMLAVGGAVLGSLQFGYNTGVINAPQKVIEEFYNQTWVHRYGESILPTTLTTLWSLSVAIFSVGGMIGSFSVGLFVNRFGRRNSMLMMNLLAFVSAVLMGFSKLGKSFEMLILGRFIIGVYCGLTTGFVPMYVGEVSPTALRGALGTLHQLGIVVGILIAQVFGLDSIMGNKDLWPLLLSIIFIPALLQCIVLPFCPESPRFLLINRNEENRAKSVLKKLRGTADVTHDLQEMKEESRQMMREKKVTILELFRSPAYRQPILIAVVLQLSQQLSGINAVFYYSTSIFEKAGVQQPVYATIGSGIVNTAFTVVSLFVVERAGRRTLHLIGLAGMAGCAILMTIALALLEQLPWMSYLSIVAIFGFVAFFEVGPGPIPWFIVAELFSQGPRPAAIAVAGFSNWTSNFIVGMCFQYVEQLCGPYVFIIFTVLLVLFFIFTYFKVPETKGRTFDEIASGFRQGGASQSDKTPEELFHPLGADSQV

Compound	inhibition [1] [%]	inhibition [2] [%]	inhibition [3] [%]
CS(=O)(=O)c1ccc2nc(NC(=O)c3csnn3)sc2c1	3.22	3.89	4.47
O=C(NCCCCN1CC=C(c2ccc3c(c2OCC2CC2)CCCC3)CC1)c1ccc(-c2ccc(C(F)(F)F)cc2)cc1	5.41	5.39	5.23
Cn1ncc2c3c(CCN4CCC(NCc5cc6c(cn5)OCC6)CC4)c(Cl)cnc3ccc21	0.52	0.99	0.05
COc1ccccc1CCNc1nc(C)cc(N[C@@H](Cc2ccccc2)C(=O)NCCc2ccccc2)n1	7.15	7.61	2.86
Cc1csc(-c2ncc(OC[C@@H](N)Cc3ccccc3)cc2-c2ccc3[nH]nc(C)c3c2)c1	2.54	0.85	-0.58
CCCCCCn1c(Sc2ccc(C#N)c([N+](=O)[O-])c2)nnc1-c1ccc(Cl)cc1	5.74	7.85	2.57
COCCOc1ccc(Nc2nccc(-c3c(-c4cccc(NC(=O)c5c(F)cccc5F)c4)nn4ccccc34)n2)cc1Cl	13.5	11.1	2.52
Cc1cc(N[C@@H](CC(C)C)C(=O)NCc2cccc(F)c2)nc(NCCc2ccccc2)n1	3.97	4.78	2.16
CCN(c1cc(C)nc(Nc2ccc(Cl)cc2)n1)[C@H]1CCN(Cc2ccccc2)C1	9.15	7.78	6.41
Cc1cc(N[C@@H](Cc2ccccc2)C(=O)NCc2cccs2)nc(NCCc2ccccc2)n1	2.96	2.94	-1.2
Cc1cc(NC(=O)Nc2ccc3ccn(C)c3c2)c2ccccc2n1	13	10.7	8.87
CC(C)CNC(=O)c1cncc(-c2ccc(CNCCCc3ccccc3)cc2)c1	0.94	-0.91	-0.55
